Each structure is given as a SMILES string. Among all 4,900 compounds or so, about 200 (4.1%) were called active.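 Rule for the calls: active = thallium signal drop more than 5 SD beyond the mean of the no-compound control wells, seen in both duplicate plates; inactive = the rest.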 These entries were drawn from the full list.

The target of this assay is Inward rectifier potassium channel 2 (Mus musculus) (UniProt P35561). The assay is described as follows: off-target Kir2.1 potassium flux block – cell-based, HEK293, thallium flux, selectivity assay for KCNK9 modulator project, confirmation (AID 492993).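 For inhibition: signal is fluorescence rise after thallium addition divided by baseline fluorescence; plate controls were assay buffer only for no effect and full block by chlorpromazine control for full effect.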 The note with it: Kir2.1 cells, FluxOR thallium flux fluorescence, at 10 µM; hits give high values.
Inward rectifier potassium channel 2 (Mus musculus), sequence (P35561 whole entry, looked up): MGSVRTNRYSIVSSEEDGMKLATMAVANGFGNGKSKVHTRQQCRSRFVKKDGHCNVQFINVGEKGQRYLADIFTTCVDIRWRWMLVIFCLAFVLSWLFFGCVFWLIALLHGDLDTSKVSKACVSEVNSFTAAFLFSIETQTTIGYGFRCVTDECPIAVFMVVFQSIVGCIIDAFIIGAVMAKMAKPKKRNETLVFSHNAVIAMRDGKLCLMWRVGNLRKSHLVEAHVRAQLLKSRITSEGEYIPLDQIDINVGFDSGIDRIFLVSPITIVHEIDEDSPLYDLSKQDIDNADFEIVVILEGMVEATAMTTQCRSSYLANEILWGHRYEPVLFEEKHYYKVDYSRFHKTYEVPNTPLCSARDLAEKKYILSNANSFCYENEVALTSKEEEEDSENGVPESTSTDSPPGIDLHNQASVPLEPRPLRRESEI
In general, inhibition refers to how much of the control response was suppressed. For `COc1ccc(-c2oc(/N=C/N3CCCC3)c(C#N)c2-c2ccc(OC)cc2)cc1`, the inhibition entry was “inactive”.

Regarding `Clc1ccc(COn2c(-c3ccc(Cl)cc3Cl)nc3ncccc32)cc1`, the inhibition entry was “inactive”.

As for `COc1cccc(COc2ccc(N(C)S(=O)(=O)c3ccccc3)cc2)c1`, the inhibition result was “inactive”.

`Cc1nn(CC(=O)Nc2nc3ccccc3s2)c(C)c1[N+](=O)[O-]`: the inhibition result is “inactive”.

Regarding `COc1ccccc1N1CCN(c2ncnc3sc(C)c(-c4ccccc4)c23)CC1`, the inhibition result was “inactive”.

On to `COC(=O)C1=C(Nc2ccc(C)cc2)C=C(C)C(C(=O)OC)C1c1ccc(F)cc1` (stereo not drawn), for which the inhibition entry is “inactive”.

Consider `O=C(NCc1ccccc1)C1=C[C@@H](C2CCCCC2)C[C@@H](OCc2ccc(CO)cc2)O1`, for which the inhibition result is “inactive”.

On to `O=C(NCCCc1ccccc1)c1cc(COc2c(F)cccc2F)on1`, for which the inhibition result was “inactive”.

For the compound `CCN(C(=O)COc1ccc(C(=O)c2ccccc2)cc1)c1ccccc1`, the inhibition result is “inactive”.

On to `Cc1c(C(=O)Nc2ccccn2)oc2ccc(Br)cc12`, for which the inhibition entry was “inactive”.

`COc1cc(Cl)ccc1OCc1cc(C(=O)N2CC[C@@H]3CCCC[C@H]3C2)no1`: the inhibition entry was “inactive”.

As for `Cc1cccc(NC(=O)c2sc3nc4c(c(-c5ccco5)c3c2N)CCC4)c1`, the inhibition entry is “inactive”.

Turning to `O=C(NC1Cc2ccccc2C1)c1cc(COc2cccc(C(F)(F)F)c2)on1`, the inhibition entry was “inactive”.

As for `Cc1ccc(Cn2ccc(NC(=O)c3cc(C(C)C)on3)n2)cc1`, the inhibition entry is “inactive”.

Take `O=C(Cc1ccccc1)n1nc(-c2ccccc2)nc1NCc1ccco1`: the inhibition result is “inactive”.

With `O=C(Nn1c(SCc2ccc([N+](=O)[O-])cc2)nc2ccccc2c1=O)c1ccc(F)cc1`, the inhibition result is “inactive”.

For `O=C1c2ccccc2S(=O)(=O)N1CC(O)Cn1c2ccccc2c2ccccc21` (stereo not drawn), the inhibition result was “inactive”.

Consider `Cc1ccc(S(=O)(=O)N2CCN(C(=O)COC(=O)c3c(C)cc(C)cc3C)CC2)c(C)c1`, for which the inhibition result is “inactive”.

As for `Cc1ccc2c(c1)N(C(=O)CCC(=O)N1CCc3ccccc3C1)CCO2`, the inhibition entry is “inactive”.

Take `COc1cc(Cl)c(C)cc1NC(=O)CSc1nnc(-c2ccco2)n1CC(C)C`: the inhibition result was “inactive”.

As to `Cc1csc(Nc2ccc(Cl)cc2)[n+]1-c1ccc(Cl)cc1`, the inhibition result is “inactive”.

In the case of `CC1CCN(C(=S)c2ccc(-c3ccc(Cl)cc3Cl)o2)CC1`, the inhibition entry is “inactive”.

`CCCCN(CC)C(=O)C1CCCN(S(=O)(=O)c2cccc3nsnc23)C1` (stereo not drawn): the inhibition entry is “inactive”.

`COCCN(C(=S)Nc1cccc(Cl)c1C)C(C)c1ccco1` (stereo not drawn): the inhibition result is “inactive”.

As to `Cc1ccc(CN2CCN(/N=C/c3ccco3)CC2)c(C)c1`, the inhibition result is “inactive”.

For `Cc1[nH][nH]c(=O)c1C(c1ccc(-c2ccc(Cl)cc2)o1)c1c(C)[nH][nH]c1=O`, the inhibition is 38% (active).

`Clc1ccc(Cl)c(Oc2ccc(Oc3nc(Cl)ccc3Cl)cc2)n1`: the inhibition result was “inactive”.

Regarding `CCCCCCCCCCOC(=O)Cn1c(COc2ccc(C)cc2)[n+](C)c2ccccc21`, the inhibition is 60.5% (active).

Regarding `COc1cccc(COC(=O)C2CCN(S(=O)(=O)c3ccc(Cl)cc3)CC2)c1OC`, the inhibition entry is “inactive”.

For `COc1cc(NC(=S)NCCSc2ccc(C)cc2)cc(OC)c1`, the inhibition result is “inactive”.

Turning to `Cc1cccc(NC(=O)N(Cc2cc3cc(C)cc(C)c3[nH]c2=O)CC2COCCO2)c1` (stereo not drawn), the inhibition entry is “inactive”.

Regarding `COc1ccc(C(=O)Nc2ccccc2C(=O)N/N=C/c2ccccc2OC)cc1`, the inhibition entry was “inactive”.

As for `Cc1ccc(CN(N=Nc2nonc2N)c2nonc2N)c(C)c1`, the inhibition result is “inactive”.

For the compound `C=CCOc1ccc(/C=N/NC(=O)C(C)Sc2ccccn2)cc1OCC` (stereo not drawn), the inhibition entry is “inactive”.

With `O=C(COC(=O)c1ccccc1)Nc1ccccc1Sc1ccccc1`, the inhibition result is “inactive”.

Consider `O=C(Nc1cc(Cl)cc(Cl)c1)C(NCCCO)c1ccccc1` (stereo not drawn), for which the inhibition result is “inactive”.

For the compound `CCOc1ccc(OCc2ccc(C(=O)Nc3cccc(C)n3)o2)cc1`, the inhibition entry is “inactive”.

On to `CCc1nnc(NS(=O)(=O)c2ccc(NC(=S)NC(=O)/C=C/c3cccs3)cc2)s1`, for which the inhibition result is “inactive”.

As to `Cc1ncoc1C(=O)N1CCCC(C(=O)c2ccc3c4c(cccc24)CC3)C1` (stereo not drawn), the inhibition result was “inactive”.

For the compound `Clc1ccc(CSc2nnc(/C=C/c3ccccc3)o2)c(Cl)c1`, the inhibition entry was “inactive”.

As to `CCC1=NN(C(=O)Cc2ccc([N+](=O)[O-])cc2)C(O)(c2ccc(Br)cc2)C1` (stereo not drawn), the inhibition result is “inactive”.

Consider `O=[N+]([O-])c1ccc(N2CCN(CC(O)COc3ccccc3)CC2)cc1` (stereo not drawn), for which the inhibition entry is “inactive”.

For `CC1CCN(C(=O)c2ccc(CSc3ccc(Cl)cc3)cc2)CC1`, the inhibition entry was “inactive”.

`CCOc1ccc(C(C)C)cc1S(=O)(=O)n1nc(C)cc1C`: the inhibition entry is “inactive”.

For the compound `COC(=O)Cn1cnc2scc(-c3ccc(C)c(C)c3)c2c1=O`, the inhibition entry was “inactive”.

`Cc1cccc(N2CCN(C(=O)c3cccc(S(=O)(=O)N4CCc5ccccc5C4)c3)CC2C)c1` (stereo not drawn): the inhibition entry is “inactive”.

In the case of `CCc1cccc(C)c1N(C(=O)Cn1c(CO)nc2ccccc21)C(C)COC` (stereo not drawn), the inhibition entry is “inactive”.

In the case of `COc1cccc(-c2nn(C)c3sc(C(=O)N4CCN(c5ccccc5)CC4)cc23)c1`, the inhibition result was “inactive”.

Regarding `O=[N+]([O-])/C=C/c1ccc2c(ccn2Cc2ccccc2)c1`, the inhibition was 41.5% (active).

With `COC(=O)c1cc(NC2c3ccccc3C(=O)N2c2ccc(Cl)cn2)cc(C(=O)OC)c1` (stereo not drawn), the inhibition result is “inactive”.

For `CC(C)(C)C1CCC(C(=O)NCC(c2cccs2)N2CCOCC2)CC1` (stereo not drawn), the inhibition result was “inactive”.

For the compound `CN(CCC(=O)Nc1cc(S(=O)(=O)N(C)C)ccc1Cl)CC(=O)Nc1ccc(F)cc1`, the inhibition result was “inactive”.

As to `O=C(OCC(=O)N(CCc1ccccc1)Cc1ccccc1)c1ccccc1[N+](=O)[O-]`, the inhibition entry is “inactive”.

For the compound `Cc1ccc(C(=O)c2c(NC(=O)c3ccccc3)sc(C)c2C)cc1`, the inhibition result is “inactive”.

Turning to `COc1ccc(OC)c(C(=O)c2coc3ccc(OC)cc23)c1`, the inhibition entry was “inactive”.

Regarding `O=C(NCc1ccco1)c1ccc(NS(=O)(=O)c2cccc([N+](=O)[O-])c2)cc1`, the inhibition entry is “inactive”.

With `O=C(Nc1ccc(S(=O)(=O)N2CCCCC2)cc1)C1CCN(C(=O)c2ccc(F)cc2)CC1`, the inhibition result was “inactive”.

On to `c1ccc(C(c2ccccc2)N2CCN(Cc3nnnn3C3CCCCC3)CC2)cc1`, for which the inhibition result is “inactive”.

Take `CCCOc1ccc2c3c(c(=O)oc2c1OCCC)CCC3`: the inhibition entry was “inactive”.

As for `O=C(CC(NC(=O)c1ccccc1)c1ccccc1)Nc1ccc(F)c(F)c1` (stereo not drawn), the inhibition entry is “inactive”.

For the compound `COc1ccc(C(=O)C2CCCN(Cc3ccc4nonc4c3)C2)c(C)c1` (stereo not drawn), the inhibition entry was “inactive”.

Turning to `CCOc1ccc2[nH]c(=O)c(CN(Cc3nnnn3CCc3ccccc3)CC3CCCO3)cc2c1` (stereo not drawn), the inhibition result is “inactive”.

Turning to `COc1cccc(-c2cc3nc4c(c(N5CCC6(CC5)OCCO6)n3n2)CCCC4)c1`, the inhibition entry was “inactive”.

As for `COc1ccc(NC(=O)CN(C)CC(=O)Nc2cccc(C(F)(F)F)c2)cc1`, the inhibition result was “inactive”.

In the case of `COc1ccc(-c2noc(CSc3ccc(C)cc3)n2)cc1`, the inhibition result was “inactive”.

`COc1cccc(-c2cnc(OC(C)(C)C)nc2OC(C)(C)C)c1`: the inhibition result is “inactive”.

As for `Cc1ccnc(N2CCN(C(=O)CSc3nc4ccccc4nc3N3CCCCC3)CC2)c1`, the inhibition entry was “inactive”.

With `O=C(COC(=O)c1c2c(nc3ccccc13)CCCC2)c1ccc(Br)s1`, the inhibition result is “inactive”.

As for `CCOc1ccccc1NC(=O)C12CC3CC(C1)CC(c1ccc(C)cc1)(C3)C2`, the inhibition result was “inactive”.

Regarding `COc1ccc(C(C)=O)cc1COc1ccc(Cl)c(C)c1`, the inhibition entry is “inactive”.

In the case of `Cc1cc2ccccn2c1C(=O)c1cccc(S(=O)(=O)N2CCOCC2)c1`, the inhibition entry is “inactive”.

As to `Fc1ccc(Cn2nnnc2C(c2cccs2)N2CCCCCC2)cc1` (stereo not drawn), the inhibition entry is “inactive”.

As to `O=C(NNc1ccccc1Cl)C(O)(c1cccc(C(F)(F)F)c1)c1cccc(C(F)(F)F)c1`, the inhibition result was “inactive”.

For `CN(C)S(=O)(=O)N1CCC(Oc2cccc(C(=O)NCCCC3CCCC3)c2)CC1`, the inhibition entry is “inactive”.

Take `CCCCCC(O)c1cccc(OCc2ccc3ccccc3n2)c1` (stereo not drawn): the inhibition was 70.5% (active).

Turning to `Cc1cc(C)cc(NC(=O)CSCc2cnn(-c3ccccc3)c2-n2cccc2)c1`, the inhibition was 43% (active).

As for `Cc1cccc(NC(=O)CN2CCCN(S(=O)(=O)c3ccc(Br)s3)CC2)c1`, the inhibition entry is “inactive”.

For the compound `O=C(Nc1ccc(Cl)c(Cl)c1)N1CC=C(c2ccccc2)CC1`, the inhibition result is “inactive”.

With `COc1ccc(-c2n[nH]c3c2CN(C(=O)c2ccc(F)cc2)CC3)cc1`, the inhibition result was “inactive”.

Consider `COc1ccc(C2CC(c3cccs3)=Nc3ccccc3S2)cc1OC` (stereo not drawn), for which the inhibition entry was “inactive”.

On to `C/C(=N\NC(=S)Nc1ccc(C)cc1)c1cc2ccccc2o1`, for which the inhibition result was “inactive”.

In the case of `O=C(CSCc1ccc(Cl)cc1)N1CCN(Cc2ccc3c(c2)OCO3)CC1`, the inhibition entry is “inactive”.

As to `Cc1cc(Oc2ccc(Cl)cc2)nc(SCC(=O)c2ccccc2)n1`, the inhibition result is “inactive”.

With `CCCCCCCCn1c2c(c(=N)c3c1CCC3)CCCC2`, the inhibition is 84% (active).

On to `COC(=O)c1sc(-c2ccc(C(C)(C)C)cc2)cc1NC(=O)/C=C/C(=O)O`, for which the inhibition result is “inactive”.

Consider `CCC/C=C(\CCC)C(NC(=O)Cc1ccccc1)c1ccc(C(=O)OC)cc1` (stereo not drawn), for which the inhibition result was “inactive”.

Consider `CCCCCCCCCCOC(=O)Cn1c(COc2cccc(OC)c2)[n+](C)c2ccccc21`, for which the inhibition was 70% (active).

On to `COc1ccc(C(=O)NN2C(=O)C3C(c4ccccc4)C=CC(c4ccccc4)C3C2=O)cc1` (stereo not drawn), for which the inhibition result was “inactive”.

Take `CN(CCOc1ccccc1)C(=O)c1cc(COc2c(F)cccc2F)on1`: the inhibition entry was “inactive”.

As for `CCCCN(Cc1ccccc1)C(=O)C1CCN(Cc2sccc2C)CC1`, the inhibition result is “inactive”.

On to `O=C(Oc1ccc(Br)cc1C(=S)N1CCOCC1)c1cccc([N+](=O)[O-])c1`, for which the inhibition result is “inactive”.

`O=C1/C(=C/c2ccc3c(c2)OCO3)CCC/C1=C\c1ccc2c(c1)OCO2`: the inhibition entry was “inactive”.

Consider `CCOc1ccc(CN(Cc2ccco2)C(c2cccs2)c2nnnn2C(C)(C)C)cc1` (stereo not drawn), for which the inhibition entry is “inactive”.

For the compound `COc1cc(C(CCN2CCN(c3ccccc3)CC2)c2c(OC)cc(OC)c3ccc(=O)oc23)cc(OC)c1OC` (stereo not drawn), the inhibition entry was “inactive”.

For `COc1ccc(-c2nc(CCNC(=O)c3ccc(Br)o3)cs2)cc1`, the inhibition result is “inactive”.

In the case of `CCCCCn1c(=O)c(C(=O)OCC)c(Cl)c2ccccc21`, the inhibition entry was “inactive”.

Take `O=C(Nc1nnc(SCc2ccc(Cl)cc2Cl)s1)C1COc2ccccc2O1` (stereo not drawn): the inhibition entry was “inactive”.

Consider `O=c1cc(CN2CCN(c3cccc(Cl)c3)CC2)c2cc3c(cc2o1)CCCC3`, for which the inhibition entry is “inactive”.

With `COc1ccc(C2Nc3ccccc3C(=O)N2Cc2ccccc2)cc1Cn1nnc2ccccc21` (stereo not drawn), the inhibition result was “inactive”.

Regarding `Cc1ccc(C(=O)c2c(NC(=O)c3ccncc3)sc3c2CCCC3)cc1`, the inhibition entry was “inactive”.

On to `COc1cccc(CN(C)C(=O)CC23CC4CC(CC(C4)C2)C3)c1OC`, for which the inhibition entry was “inactive”.

`CC(C)CC(COCc1ccc(Cl)cc1)N1CCN(C(=O)c2ccc(C(F)(F)F)cc2)CCC1=O` (stereo not drawn): the inhibition result was “inactive”.

Consider `Fc1cccc(Cl)c1CSc1ccc(-c2ccco2)nn1`, for which the inhibition result is “inactive”.
